Consider 19 compounds from PubChem BioAssay.

A number with no mark means an inactive call. For some assays here: Measured potencies and affinities stand elsewhere. The source made the active and inactive calls. Unless noted, how the calls were made is not given here.

Experiment [1] in a line: antimalarial activity against Dd2 strain (AID 2302;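 active means growth inhibition above 50% at the single 2 µM test dose, taken to imply half-maximal potency below 2 µM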;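 further: 0% = DMSO untreated growth and 100% = chloroquine plus artemisinin killed control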). Conditions: P. falciparum Dd2 in RBCs, LDH growth readout, 72 h; at 2 µM; stronger effect = higher value.
Experiment [2] in a line: human hepatoma cell viability loss – ATP luminescence, cytotoxicity control for P. falciparum antimalarial project, primary screen (AID 2303;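 active means inhibition above 50%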;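 further: 0% = DMSO wells and 100% = digitonin-killed cells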). Conditions: HepG2 viability, 24-48 h, at 10 µM, stronger effect = higher value.
In experiment [3] the target is L-lactate dehydrogenase (Plasmodium falciparum (isolate CDC / Honduras)) (UniProt Q27743). In words: PfLDH activity inhibition – cell lysate, 3D7 strain, counter-screen for P. falciparum growth inhibition project (AID 2304).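 Further: 0% = vehicle and 100% = reference inhibitor.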 Conditions: P. falciparum 3D7 crude extract, LDH APAD/NBT absorbance; at 2 µM; stronger effect = higher value. For orientation: Counterscreens check selectivity or assay interference.
Sequence of L-lactate dehydrogenase (Plasmodium falciparum (isolate CDC / Honduras)) (Q27743 whole entry, looked up): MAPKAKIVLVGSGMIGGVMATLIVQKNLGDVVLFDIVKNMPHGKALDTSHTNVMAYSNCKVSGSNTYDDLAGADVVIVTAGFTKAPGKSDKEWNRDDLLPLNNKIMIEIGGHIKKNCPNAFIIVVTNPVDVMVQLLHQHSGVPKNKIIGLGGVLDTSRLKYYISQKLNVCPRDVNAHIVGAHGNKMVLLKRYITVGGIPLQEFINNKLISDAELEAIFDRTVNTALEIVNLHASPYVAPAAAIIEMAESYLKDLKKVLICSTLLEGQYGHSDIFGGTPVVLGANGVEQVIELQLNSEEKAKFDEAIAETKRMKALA

Experiment [4] can be described thus: inhibition of 3D7 malaria parasite growth – strain 3D7 (AID 2306).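 Further: 0% = DMSO wells and 100% = chloroquine plus artemisinin control wells.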 As to conditions: P. falciparum 3D7 erythrocytic growth, LDH absorbance, 72 h; at 2 µM; stronger effect = higher value.
Experiment [5] concerns the target Calcium-dependent protein kinase 1 (Plasmodium falciparum (isolate 3D7)) (UniProt P62344). The experiment can be described thus: PfCDPK1 kinase inhibitors, biochemical, TCAMS library (AID 1159585; cut-off not given, nearly all actives have IC50 up to about 0.98 µM;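 further: inhibitors leave more ATP so luminescence rises with inhibition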). As to conditions: recombinant PfCDPK1, Kinase-Glo ATP depletion luminescence.
Experiment [6] concerns the target Plasmodium falciparum protein kinase 6 (PK6, PF3D7_1337100) (UniProt Q8IDW1). In words: PfPK6 kinase inhibitors, biochemical, TCAMS library (AID 1159586). As to conditions: recombinant PfPK6, Kinase-Glo ATP depletion luminescence. Background: In Kinase-Glo more light means more ATP remaining.
In experiment [7] the target is Protein kinase 7 (PK7), Plasmodium falciparum 3D7 (PF3D7_0213400) (UniProt Q7YTF7). In words: inhibition of Plasmodium PK7 catalytic activity – biochemical, TCAMS antimalarial set, Kinase-Glo luminescence (AID 1159587). As to conditions: recombinant PfPK7, Kinase-Glo ATP depletion luminescence.
Sequence of Protein kinase 7 (PK7), Plasmodium falciparum 3D7 (PF3D7_0213400) (Q7YTF7 1-343): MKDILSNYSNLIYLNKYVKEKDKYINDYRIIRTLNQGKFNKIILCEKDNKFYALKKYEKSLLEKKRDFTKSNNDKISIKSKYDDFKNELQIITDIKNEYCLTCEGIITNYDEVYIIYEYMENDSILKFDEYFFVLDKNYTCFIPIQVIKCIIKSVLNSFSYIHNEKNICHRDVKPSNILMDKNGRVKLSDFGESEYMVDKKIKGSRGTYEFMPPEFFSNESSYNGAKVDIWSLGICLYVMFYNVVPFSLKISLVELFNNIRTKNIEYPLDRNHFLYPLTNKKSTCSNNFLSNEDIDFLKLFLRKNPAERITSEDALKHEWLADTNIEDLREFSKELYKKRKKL
Experiment [8] addresses Calcium-dependent protein kinase 4 (Plasmodium falciparum (isolate 3D7)) (UniProt Q8IBS5). The experiment can be described thus: PfCDPK4 kinase inhibitors, biochemical, TCAMS library (AID 1159588; cut-off not given, nearly all actives have IC50 up to about 0.91 µM). As to conditions: recombinant PfCDPK4, Kinase-Glo ATP depletion luminescence.

Sequence of Plasmodium falciparum protein kinase 6 (PK6, PF3D7_1337100) (Q8IDW1 1-305): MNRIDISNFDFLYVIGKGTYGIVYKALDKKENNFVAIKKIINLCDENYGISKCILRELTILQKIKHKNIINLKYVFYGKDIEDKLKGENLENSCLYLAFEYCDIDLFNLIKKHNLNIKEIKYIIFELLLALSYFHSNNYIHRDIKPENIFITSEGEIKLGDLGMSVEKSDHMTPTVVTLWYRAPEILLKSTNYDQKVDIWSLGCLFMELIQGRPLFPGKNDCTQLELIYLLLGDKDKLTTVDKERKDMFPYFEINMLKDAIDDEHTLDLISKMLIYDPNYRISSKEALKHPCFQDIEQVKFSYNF
Sequence of Calcium-dependent protein kinase 1 (Plasmodium falciparum (isolate 3D7)) (P62344 whole entry, looked up): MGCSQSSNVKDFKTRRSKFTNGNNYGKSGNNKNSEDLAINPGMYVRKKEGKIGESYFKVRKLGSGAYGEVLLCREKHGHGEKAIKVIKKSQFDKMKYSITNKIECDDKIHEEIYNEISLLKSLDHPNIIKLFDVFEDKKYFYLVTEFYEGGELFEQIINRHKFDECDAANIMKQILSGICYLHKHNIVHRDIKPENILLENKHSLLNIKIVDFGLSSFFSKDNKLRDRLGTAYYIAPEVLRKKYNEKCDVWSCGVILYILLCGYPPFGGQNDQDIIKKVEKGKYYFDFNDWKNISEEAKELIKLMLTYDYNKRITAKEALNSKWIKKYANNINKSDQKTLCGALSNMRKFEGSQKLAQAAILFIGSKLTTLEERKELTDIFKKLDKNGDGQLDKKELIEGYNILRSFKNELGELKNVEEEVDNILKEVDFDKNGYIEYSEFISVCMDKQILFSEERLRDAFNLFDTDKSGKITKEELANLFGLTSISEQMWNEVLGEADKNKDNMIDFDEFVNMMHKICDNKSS
Sequence of Calcium-dependent protein kinase 4 (Plasmodium falciparum (isolate 3D7)) (Q8IBS5 whole entry, looked up): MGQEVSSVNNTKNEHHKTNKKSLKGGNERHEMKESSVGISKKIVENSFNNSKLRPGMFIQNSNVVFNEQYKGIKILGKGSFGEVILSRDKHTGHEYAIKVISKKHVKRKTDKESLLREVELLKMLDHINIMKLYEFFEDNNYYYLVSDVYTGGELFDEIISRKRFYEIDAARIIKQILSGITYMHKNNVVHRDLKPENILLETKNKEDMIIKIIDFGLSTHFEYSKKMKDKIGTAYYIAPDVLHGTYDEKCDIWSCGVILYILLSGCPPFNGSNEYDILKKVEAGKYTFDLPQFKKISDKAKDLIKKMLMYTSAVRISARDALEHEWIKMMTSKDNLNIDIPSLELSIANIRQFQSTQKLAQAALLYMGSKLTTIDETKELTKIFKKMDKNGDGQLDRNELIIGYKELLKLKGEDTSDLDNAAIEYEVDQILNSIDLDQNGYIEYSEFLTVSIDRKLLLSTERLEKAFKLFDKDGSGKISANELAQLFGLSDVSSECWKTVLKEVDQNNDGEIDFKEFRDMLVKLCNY

Turning to `CC(CNCc1cn(Cc2cc(Br)cc(Br)c2)c2ccccc12)CNc1cc(=O)c2ccccc2[nH]1` (configuration not stated), the growth inhibition was 50% (active) in experiment [1] and 100% (active) in experiment [4]. Besides, the inhibition in experiment [2] is 10%; in experiment [3], 6%. Further, the outcome in experiment [5], in experiment [6], in experiment [7] and in experiment [8] was inactive.
For `O=C(Nc1cc(C(F)(F)F)cc(C(F)(F)F)c1)NC(CCCN1CCC2(CC1)OCc1ccccc12)c1ccc(Cl)c(Cl)c1` (configuration not stated), the values for the growth inhibition in experiment [1] and in experiment [4] were 87% (active) and 94% (active), respectively. In addition, the inhibition is 26% in experiment [2] and 2% in experiment [3]. The outcome in experiment [5], in experiment [6], in experiment [7] and in experiment [8] was inactive.
As to `O=C(NC1CC1)c1ccc(N2CCCC(COc3ccccc3F)C2)nc1` (configuration not stated), the growth inhibition was 92% (active) in experiment [1] and 87% (active) in experiment [4]. The inhibition in experiment [2] is 8%; in experiment [3], -2%. Besides, the result in experiment [5], in experiment [6], in experiment [7] and in experiment [8] was inactive.
For the compound `Cc1cccc2[nH]c(-c3cccc(-c4cccc(NC(=O)c5cncn5C)c4)c3)nc12`, the growth inhibition in experiment [1] is 91% (active); in experiment [4], 103% (active). Besides, the inhibition in experiment [2] is -1%; in experiment [3], 0%. The outcome in experiment [5], in experiment [6], in experiment [7] and in experiment [8] was inactive.
Turning to `Cc1ccccc1C1CCN(C2CCC(NC(=O)c3ccc(-c4cccc(C(F)(F)F)c4)o3)CC2)CC1` (configuration not stated), the results for the growth inhibition in experiment [1] and in experiment [4] were 101% (active) and 99% (active), respectively. The inhibition in experiment [2] was 56% (active); in experiment [3], -2%. Also, the outcome in experiment [5], in experiment [6], in experiment [7] and in experiment [8] was inactive.
Consider `NC(=O)c1ccsc1NC(=O)CNC(c1ccccc1)c1ccccc1`, for which the results for the growth inhibition in experiment [1] and in experiment [4] were 37% and 88% (active), respectively. For the same compound, the inhibition in experiment [2] was 8%; in experiment [3], 3%. For the same compound, the outcome in experiment [5], in experiment [6], in experiment [7] and in experiment [8] was inactive.
Regarding `COc1ccc(NC(=O)/C=C/c2ccc(-c3ccc(-c4noc(C)n4)cc3)cc2)cc1OCCN(C)C`, the figures for the growth inhibition in experiment [1] and in experiment [4] were 31% and 81% (active), respectively. Further, the results for the inhibition in experiment [2] and in experiment [3] were 14% and -3%, respectively. The result in experiment [5], in experiment [6], in experiment [7] and in experiment [8] was inactive.
For the compound `Oc1ccc(CN2Cc3ccccc3OC3(CCN(Cc4c[nH]c5cnccc45)CC3)C2)cc1`, the values for the growth inhibition in experiment [1] and in experiment [4] were 3% and 101% (active), respectively. The inhibition in experiment [2] is 17%; in experiment [3] it was -6%. Further, the result in experiment [5], in experiment [6], in experiment [7] and in experiment [8] was inactive.
`COc1ccc2nccc(N3CCC(NCc4ccc5c(n4)NC(=O)CS5)CC3)c2n1`: the growth inhibition in experiment [1] is 63% (active); in experiment [4], 100% (active). Further, the inhibition is 14% in experiment [2] and 6% in experiment [3]. Also, the result in experiment [5], in experiment [6], in experiment [7] and in experiment [8] was inactive.
`CCCCCN1CCC(NC(=O)c2ccc(C(=O)Nc3ccc(C(C)C)cc3)cc2)CC1`: the growth inhibition was 9% in experiment [1] and 98% (active) in experiment [4]. In addition, the values for the inhibition in experiment [2] and in experiment [3] were 41% and -4%, respectively. Further, the result in experiment [5], in experiment [6], in experiment [7] and in experiment [8] was inactive.
For the compound `CCCCCC(NCCCC)c1ccc(OCCOc2ccc(C(CCCCC)NCCCC)cc2)cc1` (configuration not stated), the growth inhibition is 96% (active) in experiment [1] and 88% (active) in experiment [4]. The results for the inhibition in experiment [2] and in experiment [3] were 99% (active) and -2%, respectively. For the same compound, the result in experiment [5], in experiment [6], in experiment [7] and in experiment [8] was inactive.
Regarding `O=C(/C=C/c1ccc(Cl)c(Cl)c1)NCCCCCN1CCC(NC(=O)Nc2ccc(C(F)(F)F)cc2)CC1`, the growth inhibition in experiment [1] is 34%; in experiment [4], 94% (active). The inhibition was 58% (active) in experiment [2] and 3% in experiment [3]. In addition, the outcome in experiment [5], in experiment [6], in experiment [7] and in experiment [8] was inactive.
Consider `O=c1c2ccccc2[nH]c2cc(Cl)ccc12`, for which the growth inhibition in experiment [1] is 86% (active); in experiment [4], 95% (active). In addition, the inhibition was 24% in experiment [2] and 1% in experiment [3]. Besides, the outcome in experiment [5], in experiment [6], in experiment [7] and in experiment [8] was inactive.
Turning to `Cc1c(CN2CCCCC2)cccc1OCCCNc1nc(NCCc2ccc(O)cc2)nc(N2CCNCC2)n1`, the growth inhibition in experiment [1] is 23%; in experiment [4], 101% (active). For the same compound, the inhibition was 26% in experiment [2] and 3% in experiment [3]. The result in experiment [5], in experiment [6], in experiment [7] and in experiment [8] was inactive.
Consider `COc1ccc(/C=C/C(=O)NCCCCCN2CCC(c3c[nH]c4ccccc34)CC2)cc1O`, for which the growth inhibition in experiment [1] was 1%; in experiment [4], 91% (active). The inhibition in experiment [2] was 9%; in experiment [3], -5%. Further, the result in experiment [5], in experiment [6], in experiment [7] and in experiment [8] was inactive.
As to `CC(Cc1ccc(Cl)cc1)Nc1nc(NC2CCCC2)nc(N2CCC(C#N)(c3ccccc3)CC2)n1` (configuration not stated), the growth inhibition is 95% (active) in experiment [1] and 99% (active) in experiment [4]. Besides, the results for the inhibition in experiment [2] and in experiment [3] were 15% and -6%, respectively. Also, the outcome in experiment [5], in experiment [6], in experiment [7] and in experiment [8] was inactive.
Turning to `O=C(NCCc1ccccc1)[C@H](Cc1ccccc1)Nc1ccnc(NCC2CCCCC2)n1`, the growth inhibition in experiment [1] is 53% (active); in experiment [4] it was 86% (active). Moreover, the inhibition in experiment [2] was 11%; in experiment [3], 2%. In addition, the result in experiment [5], in experiment [6], in experiment [7] and in experiment [8] was inactive.
With `COc1c(C2CCN(CCCCNC(=O)c3ccc(-c4ccc(Cl)cc4)cc3)CC2)ccc2c1C(C)(C)CCC2(C)C`, the figures for the growth inhibition in experiment [1] and in experiment [4] were 42% and 95% (active), respectively. Moreover, the inhibition in experiment [2] was 94% (active); in experiment [3], 1%. The result in experiment [5], in experiment [6], in experiment [7] and in experiment [8] was inactive.
Consider `COc1cc2cc(Cc3cnc(N)nc3N)ccc2c(OC)c1OC`, for which the growth inhibition was 2% in experiment [1] and 97% (active) in experiment [4]. Also, the inhibition was 1% in experiment [2] and 7% in experiment [3]. Further, the result in experiment [5], in experiment [6], in experiment [7] and in experiment [8] was inactive.

In general, inhibition refers to the relative decrease from the control value, in per cent.
